Holding throughout (type): functional
The subject of assay [1] is Plasmodium falciparum. Put plainly: GSK_TCMDC: Inhibition of Plasmodium falciparum 3D7 in whole red blood cells, using parasite LDH activity as an index of growth. Test compounds present at 2uM.
In assay [2] the test system is Plasmodium falciparum. Put plainly: GSK_TCMDC: Inhibition of Plasmodium falciparum Dd2 in whole red blood cells, using parasite LDH activity as an index of growth. Test compounds present at 2uM.
The subject of another assay is HepG2. Put plainly: GSK_TCMDC: Percent inhibition of human HepG2 cell line. Test compounds present at 10uM.

As for `CNC(=O)c1ccc2nc(-c3ccc(-c4ccccc4)cc3)n(CC3CCN(CC4CCCC4)CC3)c2c1.O=C(O)C(F)(F)F`, the values for the Inhibition with Plasmodium falciparum [1], in the assay with Plasmodium falciparum [2] and with HepG2 were 84%, 36% and 13%, respectively.

For `O=C(N1CCN(c2cccc(C(F)(F)F)c2)CC1)C(Cl)(Cl)Cl`, the values for the Inhibition in the assay on Plasmodium falciparum [1], with Plasmodium falciparum [2] and in the assay with HepG2 were 89%, 35% and 0%, respectively.

For `Cc1cccc2nc(-c3ccc(-c4cccc(CNCCc5ccncc5)c4)cc3)[nH]c12.O=C(O)C(F)(F)F`, the Inhibition in the assay on Plasmodium falciparum [1] is reported as 100%; in the assay on Plasmodium falciparum [2], 95%; in the assay on HepG2, 28%.

As for `CC1CCCC(NCc2c(O)ccc3ccccc23)C1.Cl` (configuration not stated), the results for the Inhibition in the assay with Plasmodium falciparum [1], in the assay on Plasmodium falciparum [2] and in the assay on HepG2 were 93%, 25% and 10%, respectively.

As for `CN1CCN(CC(=O)Nc2cccc(-c3cccc(-c4nc5cc(F)ccc5[nH]4)c3)c2)CC1`, the values for the Inhibition with Plasmodium falciparum [1], with Plasmodium falciparum [2] and with HepG2 were 100%, 98% and 16%, respectively.

With `Cc1c[nH]c(CCNC(=O)c2cc(-c3ccc(Cl)cc3)cs2)n1`, the Inhibition in the assay with Plasmodium falciparum [1] amounted to 100%; with Plasmodium falciparum [2], 7%; with HepG2 it was 12%.

For the molecule `COc1ccc(NC(=O)[C@H](CC(C)C)Nc2cc(C)nc(NCCc3ccc(F)cc3)n2)cc1.O=C(O)C(F)(F)F`, the Inhibition is recorded as 100% in the assay with Plasmodium falciparum [1], 79% in the assay with Plasmodium falciparum [2] and 1% with HepG2.

For the molecule `Cc1cccc2nc(-c3cccc(-c4cccc(CNCc5ccc(S(C)(=O)=O)cc5)c4)c3)[nH]c12.O=C(O)C(F)(F)F`, the figures for the Inhibition with Plasmodium falciparum [1], in the assay with Plasmodium falciparum [2] and in the assay with HepG2 were 100%, 66% and 13%, respectively.

With `Cc1nc2nc(N)nc(N)c2c(C)c1Cc1cccs1.Cl`, the Inhibition with Plasmodium falciparum [1] came out at 95%; with Plasmodium falciparum [2], 2%; in the assay with HepG2 it was 66%.

In the case of `CN1CCN(CCCN(Cc2csc(-c3ccc(CNCc4ccccc4)cc3)n2)S(=O)(=O)c2cccc3cccnc23)CC1.O=C(O)C(F)(F)F`, the figures for the Inhibition in the assay on Plasmodium falciparum [1], with Plasmodium falciparum [2] and with HepG2 were 89%, 32% and 5%, respectively.

`NC(=O)c1ccccc1Nc1nc(Nc2cc[nH]n2)ncc1Cl`: the Inhibition with Plasmodium falciparum [1] came out at 96%; in the assay with Plasmodium falciparum [2], 93%; with HepG2 it was 67%.

As for `CN(C)CCCOC(=O)c1cc2cc(-c3ccccc3)ccc2n1S(=O)(=O)Cc1ccccc1.Cl`, the results for the Inhibition in the assay on Plasmodium falciparum [1], in the assay on Plasmodium falciparum [2] and in the assay with HepG2 were 100%, 70% and 13%, respectively.

Regarding `O=C(Nc1ccc(Cl)cc1)c1cccc(S(=O)(=O)NC2CCN(CC3CCCCC3)C2)c1.O=C(O)C(F)(F)F` (configuration not stated), the Inhibition in the assay with Plasmodium falciparum [1] is 90%; with Plasmodium falciparum [2], 41%; with HepG2, 80%.

On to `N#Cc1ccc(-c2ccc(C(=O)NCC3CCN(CCN4CCC(c5ccc6c(c5OCC(N)=O)CCCC6)CC4)CC3)cc2)cc1`, for which the Inhibition in the assay on Plasmodium falciparum [1] amounted to 99%; in the assay on Plasmodium falciparum [2] it was 99%; in the assay on HepG2, 56%.

For `CCCCNCc1ccc(-c2nc(CN(CCCn3ccnc3)C(=O)NC3CC3c3ccccc3)cs2)cc1.O=C(O)C(F)(F)F` (configuration not stated), the Inhibition with Plasmodium falciparum [1] is reported as 100%; in the assay with Plasmodium falciparum [2] it was 34%; with HepG2 it was 21%.

With `CS(=O)(=O)c1ccc(OCCCN(Cc2ccccc2C(F)(F)F)c2ccc(C#N)c(C(F)(F)F)c2)cc1`, the figures for the Inhibition in the assay with Plasmodium falciparum [1], in the assay with Plasmodium falciparum [2] and in the assay with HepG2 were 94%, 76% and 4%, respectively.

Take `CC(CCCCC(=O)Nc1ccc(C(F)(F)F)cc1)NCC(O)c1cccc(Cl)c1` (configuration not stated): the Inhibition in the assay on Plasmodium falciparum [1] is recorded as 99%; in the assay on Plasmodium falciparum [2] it was 92%; in the assay on HepG2, 51%.

For `Cc1ccc(F)c(C(=O)Nc2cccc(-c3nn4ccccc4c3-c3ccnc(Nc4cccc(F)c4)n3)c2)c1F`, the figures for the Inhibition in the assay on Plasmodium falciparum [1], in the assay on Plasmodium falciparum [2] and in the assay on HepG2 were 98%, 60% and 35%, respectively.

Consider `O=C(NCC1CCN(CCN2CCc3ccc4c(c3C2)OCO4)CC1)c1ccc(-c2ccc(C(F)(F)F)cc2)cc1`, for which the Inhibition in the assay on Plasmodium falciparum [1] is 93%; in the assay on Plasmodium falciparum [2] it was 34%; in the assay with HepG2 it was 66%.

As usually defined, the Inhibition is how much of the control response was suppressed. A low value points to a response near the control.

Source of the values: ChEMBL document CHEMBL1157539, “Thousands of chemical starting points for antimalarial lead identification” (Nature, 2010).
